Measured values taken from the supplement of paper PMC6522484.
± gives the standard deviation of the averaged measurements.

How the values were obtained:
[1] = system: DLD1; experiment: cell viability (CellTiter-Glo) relative to plate median (fraction of plate median); higher = more viable cells; conditions: 5 µM; treatment time 24 h; reporter: 7TFP
Outline: (§1)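 Colorectal cancer cell lines stably carrying lentiviral TCF/Wnt firefly luciferase reporters (7TFP or TCF4/Wnt) were plated in 384-well plates and, 24 h later, given library compounds at a final 5 µM for 24 h. Firefly luciferase or CellTiterGlo luminescence was read on parallel plates with a Tecan F500 reader. Each well's signal was normalised to the plate median in webcellHTS2 (additive, without log transformation). Values are the mean of two independent replicates.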

[2] = system: HCT116; experiment: as above; conditions: 5 µM; treatment time 24 h; reporter: TCF4/Wnt
Outline: as §1

[3] = system: SW480; experiment: as above; conditions: 5 µM; treatment time 24 h; reporter: 7TFP
Outline: as §1

[4] = system: DLD1; experiment: TCF/Wnt firefly luciferase reporter signal relative to plate median (fraction of plate median); higher = higher Wnt reporter signal; conditions: 5 µM; treatment time 24 h; reporter: 7TFP
Outline: as §1

[5] = system: SW480; experiment: as above; conditions: 5 µM; treatment time 24 h; reporter: 7TFP
Outline: as §1

| Compound | cell viability [1] | cell viability [2] | cell viability [3] | TCF/Wnt firefly luciferase reporter signal [4] | TCF/Wnt firefly luciferase reporter signal [5] |
| --- | --- | --- | --- | --- | --- |
| CC1=CC2C(CC1=O)C(C)=CCC2C(C)C (stereo not given) | 0.983 ± 0.095 | 0.971 ± 0.084 | 1 ± 0.012 | 0.987 ± 0.1 | 0.945 ± 0.19 |
| CC(=O)O[C@@H]1CC2C(C)(C)C(=O)C3OC3[C@]2(C)C2CC[C@@]3(C)[C@H](c4ccoc4)OC(=O)C4OC43[C@@]21C (stereo not given in full) | 1.06 ± 0.014 | 1.1 ± 0.085 | 1.02 ± 0.035 | 1.02 ± 0.057 | 0.864 ± 0.078 |
| CCCCCCCCCCCCCCC(C(=O)O)C(O)(CC(=O)OC)C(=O)O (stereo not given) | 0.955 ± 0.05 | 0.878 ± 0.017 | 0.9505 ± 0.0064 | 0.979 ± 0.086 | 0.947 ± 0.028 |
| CN(C(=O)CN(CCO)CC(=O)N(C)C(C)(C)Cc1ccccc1)C(C)(C)Cc1ccccc1 | 1.01 ± 0.022 | 1.04 ± 0.11 | 1.11 | 1.15 ± 0.05 | 1.025 ± 0.0071 |
| CN(C(=O)C(Cl)Cl)c1ccc(OC(=O)c2ccco2)cc1 | 0.95 ± 0.0014 | 0.879 ± 0.2 | 1.03 ± 0.021 | 0.833 ± 0.14 | 0.934 ± 0.043 |
| COc1ccc2c(c1)[C@@]1(C)CC[C@@H](O)C[C@@H]1CC2 [12-METHOXY-4,4-BISNOR-5alpha-8,11,13-PODOCARPATRIEN-3-OL] | 1.02 ± 0.014 | 1.1 ± 0.13 | 0.984 ± 0.037 | 1.03 ± 0.11 | 0.937 ± 0.021 |
| CC(=O)O[C@@](C)(CCC=C(C)C)C1CC=C(C)CC1 (stereo not given in full) | 0.974 ± 0.066 | 1.02 ± 0.021 | 0.993 ± 0.067 | 0.9845 ± 0.0021 | 1.08 ± 0.028 |
| O=C(OC[C@H]1O[C@@H](OC(=O)c2cc(O)c(O)c(OC(=O)c3cc(O)c(O)c(O)c3)c2)[C@H](OC(=O)c2cc(O)c(O)c(OC(=O)c3cc(O)c(O)c(O)c3)c2)[C@@H](OC(=O)c2cc(O)c(O)c(OC(=O)c3cc(O)c(O)c(O)c3)c2)[C@@H]1OC(=O)c1cc(O)c(O)c(OC(=O)c2cc(O)c(O)c(O)c2)c1)c1cc(O)c(O)c(OC(=O)c2cc(O)c(O)c(O)c2)c1 | 1.025 ± 0.0071 | 0.915 ± 0.04 | 1 ± 0.05 | 0.794 ± 0.055 | 0.913 ± 0.047 |
| CN1CCC(=C2c3ccccc3Sc3ccccc32)CC1 | 1.004 ± 0.0092 | 0.913 ± 0.032 | 1.03 ± 0.059 | 0.874 ± 0.026 | 0.944 ± 0.071 |
| Nc1ccc(S(=O)(=O)NC(=O)c2ccccc2)cc1 | 1.07 ± 0.12 | 0.954 ± 0.12 | 1.11 ± 0.064 | 0.875 ± 0.15 | 1.02 ± 0.014 |
| CCC(O)CC1CCC(C(C)C(=O)OC(C)CC2CCC(C(C)C(=O)O)O2)O1 (stereo not given) [Bonactin] | 0.944 ± 0.027 | 0.941 ± 0.11 | 0.974 ± 0.0014 | 0.962 ± 0.054 | 0.87 ± 0.12 |
| Cc1ncc(C[n+]2csc(CCO)c2C)c(N)n1 | 0.981 ± 0.041 | 0.978 ± 0.088 | 1.005 ± 0.0071 | 0.926 ± 0.011 | 0.946 ± 0.02 |
| COC(=O)c1c(OC)cc2c(c1C)Oc1c(Cl)c(O)c(Cl)c(C)c1C(=O)O2 | 1.02 ± 0.036 | 1.04 ± 0.014 | 0.99 ± 0.0042 | 1.05 ± 0.085 | 0.954 ± 0.028 |
| COc1cc(CO)cc2c1C(=O)c1c(O)cc(O)cc1C2=O [Carviolin] | 0.883 ± 0.19 | 0.93 ± 0.018 | 0.99 ± 0.0014 | 0.811 ± 0.1 | 0.963 ± 0.044 |
| CN(C)CCCC1(c2ccc(F)cc2)OCc2cc(C#N)ccc21 (stereo not given) | 1.02 ± 0.044 | 1.01 ± 0.061 | 0.996 ± 0.048 | 0.964 ± 0.0014 | 1.01 ± 0.1 |
| CN1CCN2c3ccccc3Cc3ccccc3C2C1 (stereo not given) | 1.03 ± 0.053 | 1.08 ± 0.071 | 1.07 ± 0.021 | 1.04 ± 0.083 | 1.08 ± 0.071 |
| O=c1c(O)c(-c2ccccc2)oc2cccc(O)c12 | 1.03 ± 0.014 | 1.02 ± 0.044 | 1.01 ± 0.045 | 1.07 | 0.969 ± 0.021 |
| O=c1n(CCCN2CCN(c3cccc(Cl)c3)CC2)nc2ccccn12 | 1.005 ± 0.0071 | 0.987 ± 0.12 | 1.01 ± 0.014 | 1.08 ± 0.28 | 0.971 ± 0.083 |
| CC1NC(=O)CNC1=O (stereo not given) [cyclo(alanylglycyl)] | 0.883 ± 0.05 | 0.918 ± 0.051 | 0.925 ± 0.054 | 0.947 ± 0.012 | 1 ± 0.1 |
| CN1CCOC(c2ccccc2)c2ccccc2C1 (stereo not given) | 0.915 ± 0.048 | 0.997 ± 0.1 | 1 ± 0.014 | 0.9875 ± 0.0035 | 0.883 ± 0.12 |
| COC(=O)C1=CO[C@@H](O[C@@H]2O[C@H](CO)[C@@H](O)[C@H](O)[C@H]2O)[C@@H]2[C@@H](C)[C@@H](O)C[C@H]12 | 1.045 ± 0.0071 | 1.02 ± 0.047 | 1.06 ± 0.035 | 1.01 ± 0.016 | 1.09 ± 0.064 |
| CC(C)(C)NC[C@H](O)COc1cccc2c1CCCC2=O | 0.99 ± 0.043 | 1.03 ± 0.075 | 0.9555 ± 0.0035 | 0.886 ± 0.0085 | 0.981 ± 0.084 |
| Cc1cc(C(C)(C)C)c(O)c(C)c1CC1=NCCN1 | 0.977 ± 0.047 | 0.895 ± 0.016 | 0.972 ± 0.035 | 1.15 ± 0.13 | 1.065 ± 0.0071 |
| O=c1oc2ccccc2c(O)c1Cc1c(O)c2ccccc2oc1=O | 0.959 ± 0.037 | 0.979 ± 0.044 | 1.01 ± 0.028 | 1.18 ± 0.021 | 1.08 ± 0.05 |
| Cc1cc(NS(=O)(=O)c2ccc(N)cc2)no1 | 1.035 ± 0.0071 | 1.15 ± 0.035 | 1.01 | 1.09 ± 0.11 | 0.988 ± 0.032 |
| CCCCC(=O)O[C@]1(C(=O)CO)CC[C@H]2[C@@H]3CCC4=CC(=O)CC[C@]4(C)[C@H]3[C@@H](O)C[C@@]21C | 0.981 ± 0.084 | 1.02 ± 0.11 | 0.96 ± 0.013 | 1.02 ± 0.11 | 0.997 ± 0.061 |
| CC(=O)NCCCCCC(=O)O | 0.987 ± 0.047 | 1.01 ± 0.027 | 1.035 ± 0.0071 | 1.01 ± 0.068 | 1.04 ± 0.07 |
| O=C1c2cccc(O)c2C(=O)c2c(O)cccc21 | 0.96 ± 0.013 | 0.923 ± 0.12 | 0.992 ± 0.054 | 0.958 ± 0.12 | 1 ± 0.051 |
